Our source for the inhibition values is PubChem BioAssay AID624167 (Sanford-Burnham Center for Chemical Genomics, 2012).

Each structure is given as a SMILES string.

A short description of this experiment: inhibition of PEG-3 promoter-driven reporter – cell-based, HeLa, luciferase, CREF/GAPDH counter-screen panel, dose response (AID 624167). The conditions noted are these: CREF/GAPDH counter-screens; run 1, dose range 1, at 100 µM (top of the series). For orientation: Counterscreens check selectivity or assay interference.
As a reminder, the inhibition is the relative decrease from the control value, in per cent. On to `CS(=O)(=O)c1ccc(-c2cn3cc(C(=O)O)ccc3n2)cc1`, for which the inhibition came to 67.7%.

For the compound `CCC(c1ccc(O)c(O)c1)C(CC)c1ccc(O)c(O)c1` (stereo not drawn), the inhibition turned out to be 99%.

Turning to `COc1cc(OC)c2cc(C(=O)N/N=C/c3ccccc3O)[nH]c2c1`, the inhibition was determined as 79.9%. For the compound `Cc1ccc(C(C[N+](=O)[O-])Sc2ccc(N)cc2)cc1` (stereo not drawn), the inhibition came to 98.3%. For the compound `O=C(O)c1ccc(CN2C(=O)c3cccc4c([N+](=O)[O-])ccc(c34)C2=O)cc1`, the inhibition was found to be 99.1%.

In the case of `CCCCC(=O)NC(c1ccccc1)c1ccc2cccnc2c1O` (stereo not drawn), the inhibition was 47.5%. `COc1ccc(-n2c(O)c(/C=N/Nc3nc(C)cc(C)n3)c3ccccc3c2=O)cc1OC`: the inhibition was -8.04%.

Turning to `CN(C)S(=O)(=O)c1ccc(-c2csc(N/N=C/c3ccc(O)cc3)n2)cc1`, the inhibition stood at 91.3%. Take `COc1cc(C(=O)N/N=C(\c2ccccc2)c2ccccn2)cc(OC)c1OC`: the inhibition was determined as 20%.

`C=CCn1c(COc2ccccc2)nnc1SC(C)C(=O)N/N=C/c1cc(Cl)ccc1O` (stereo not drawn): the inhibition is 65%. `CCSc1nc2ccccc2n1C(=O)/C=C\c1ccc(OC)c(OC)c1`: the inhibition was determined as 77.4%. Next, `CCCC(=O)NC(c1ccc(C)cc1)c1ccc2cccnc2c1O` (stereo not drawn): 43.4%; `COc1ccc(C(NC(=O)C(C)C)c2ccc3cccnc3c2O)cc1` (stereo not drawn): 31.4%; `CS(=O)(=O)Nc1cccc(NC(=O)C2Cc3c(-c4cccc(F)c4)ccnc3O2)c1` (stereo not drawn): 74.9%. For the compound `Cc1ccc(/C=C2\SC(=S)N(CCCC(=O)Nc3ccccn3)C2=O)cc1`, the inhibition turned out to be 80.2%. Take `C/C(=N\NC(=O)c1c(C)nc2ccccn12)c1ccc(O)cc1O`: the inhibition was determined as 3.34%. On to `COc1ccc(N(C(=O)CCl)C(C(=O)NC2CCCCC2)c2cccnc2)cc1` (stereo not drawn), for which the inhibition turned out to be 82.9%.

For `COc1ccccc1Nc1nc(-c2sc(NC(=O)c3ccco3)nc2C)cs1`, the inhibition came out at 18%. For the compound `CC(=O)c1cccc(-c2ccnc3c2CC(C(=O)Nc2cccc(NS(C)(=O)=O)c2)O3)c1` (stereo not drawn), the inhibition is 51.4%.

With `CCOc1cccc(/C=N/NC(=S)Nc2cc(S(=O)(=O)N3CCOCC3)ccc2N2CCOCC2)c1O`, the inhibition was -13.9%. For `CN1C/C(=C/c2ccccc2[N+](=O)[O-])C(=O)/C(=C\c2ccccc2[N+](=O)[O-])C1`, the inhibition worked out at 50.1%. For `COc1cc(CNCCCN2CCOCC2)cc(Br)c1OCc1ccc(Cl)cc1`, the inhibition amounted to 99.6%. Turning to `Cc1cc(NC(c2ccc(Cl)cc2)c2ccc3cccnc3c2O)no1` (stereo not drawn), the inhibition is 39.3%. `N=c1n(CC(=O)c2ccc([N+](=O)[O-])cc2)c2ccccc2n1Cc1ccc(Cl)cc1`: the inhibition amounted to 86%. Consider `O=C(CNC(=O)C(c1ccccc1)c1ccccc1)N/N=C/c1ccc(O)cc1O`, for which the inhibition amounted to 30.2%. `COc1cc(Nc2c3ccccc3nc3ccccc23)cc(OC)c1OC`: the inhibition came out at 95.9%. As to `CCN(CC)S(=O)(=O)c1cccc(C(=O)N/N=C(\C)c2ccc(O)cc2O)c1`, the inhibition was -75.3%. Regarding `CCCCC(=O)NC(c1ccccc1OC)c1ccc2cccnc2c1O` (stereo not drawn), the inhibition came to 37.8%. As to `CCc1ccc(/C=C2\SC(=S)N(CCCC(=O)NC3=NCCS3)C2=O)cc1`, the inhibition was found to be 79.8%. Turning to `CN(C)c1ccc(C=c2c3ccccc3n3c2cc(-c2ccccc2)[n+]3C)cc1`, the inhibition turned out to be 99.9%.

As for `CCCC(=O)NC(c1ccc(N(C)C)cc1)c1ccc2cccnc2c1O` (stereo not drawn), the inhibition was found to be 25.9%. `CCc1ccn2cc(-c3ccc4c(c3)OCO4)nc2c1`: the inhibition came out at 92.7%. Consider `O=C(O)c1ccc(N/N=C/c2ccc(OC(=O)c3cccc(Cl)c3)cc2)cc1`, for which the inhibition amounted to 96.4%.
